Assay results from PubChem BioAssay (NCI).
About 83,000 compounds went through this panel and 20% of them were active in at least one assay; those are over-represented in the sample as a whole.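 96-well plates, one dose, 48 hours. Percent growth reported; active if below 10.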 Values without a mark were called inactive. The source made the active and inactive calls.

Legend:
Experiment in all cases: NCI-60 one-dose screen, 48 h (100 = growth as untreated, 0 = no growth, -100 = all killed)
Details in all cases: 10 µM unless noted
[1] = test system: SK-MEL-2 melanoma
[2] = test system: EKVX NSCLC
[3] = test system: SN12C renal
[4] = test system: UO-31 renal
[5] = test system: TK-10 renal
[6] = test system: ACHN renal
[7] = test system: CAKI-1 renal
[8] = test system: A498 renal
[9] = test system: CCRF-CEM leukemia
[10] = test system: MOLT-4 leukemia

SMILES	growth [1]	growth [2]	growth [3]	growth [4]	growth [5]	growth [6]	growth [7]	growth [8]	growth [9]	growth [10]
O=C(Nc1ccc(Cl)c(C(F)(F)F)c1)Nc1ccc(-c2cccnc2)cc1N1CCC(CO)CC1	-10.3% (active)	37.2%	31%	21.9%	22.2%	17.3%	34.3%	14.3%	9.72% (active)	4.83% (active)
CN(C)c1ccc(N=Nc2ccc3ccccc3c2)cc1	98.7%	83.5%	87%	57%	91.4%	87.8%	91.4%	88.5%	72%	80.8%
C[N+](C)(C)c1ncnc2[n-]cnc12	107%	81.8%	72.3%	87.8%	78.9%	95.3%	58.8%	81.5%	119%	102%
Clc1ccc2nc(-c3ccc(-c4ccc(/C=N/NC5=NCCN5)cc4)s3)cn2c1	110%	90.8%	88.6%	72.8%	123%	103%	106%	76.6%	76.3%	79.7%
Cc1ccc(-c2cn(C/C=C3\C=CN(S(=O)(=O)c4ccccc4)CC3)nn2)cc1	101%	101%	91.9%	72.6%	115%	95.8%	76.5%	94.3%	3.1% (active)	106%
O=C1COCCN1c1ccc(Nc2nc(Cl)nc(N3CCOCC3)n2)cc1	91.6%	92.3%	102%	93.5%	90.5%	98.5%	89.2%	73.7%	97%	96.3%
